# Experimental data published in the supplement of paper PMC7156485.
# ± gives the standard deviation of the averaged measurements.
# Tested on: HCC1569
# Assay: cell number relative to DMSO (% of DMSO); higher = more cells (less growth inhibition / toxicity)
# Conditions: concentration: 10 µM; 24 h
# Method in brief: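 Cell number or H1.0 nuclear intensity appears as percent of the plate control, based on the median of replicates. Measurements came from HCC1569 and TDF cells exposed in triplicate to compounds at 10 µM for 24 h at 37 °C, then imaged in six fields per well at ×10. Positional effects were smoothed out of HCC1569 values.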
# 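Also: TDF denotes transformed human dermal fibroblasts of mesenchymal origin.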
row,Structure (SMILES),cell number
1,CN1CCC2(CCN3CCc4c(oc5ccccc45)C3C2)N(C)C1=O.Cl (centres undefined),102
2,CN(c1nc2ccccc2s1)C1CCN(CC(O)COc2ccc(F)c(F)c2)CC1.Cl.Cl (centres undefined),84.8
3,CCN(CCCl)Cc1ccccc1Br.Cl [DSP-4 hydrochloride],98.7
4,CP(=O)([O-])C1=CC[NH2+]CC1,96.6
5,CC=C(C)C(=O)OC1CCC2(C)C3CCC4C5(O)CC(O)C6(O)C(CN7CC(C)CCC7C6(C)O)C5(O)CC42OC13O (centres undefined) [Cevadine],99.9
6,"CC(=O)[C@H]1CC[C@H]2[C@@H]3CC[C@H]4C[C@](C)(O)CC[C@]4(C)[C@H]3CC[C@]12C [(3alpha,5alpha)-3-hydroxy-3-methylpregnan-20-one]",105
7,CCCC[N+]1(C)C2CC(OC(=O)C(CO)c3ccccc3)CC1C1OC12 (centres undefined) [Scopolamine N-butyl],103
8,CC(N)C(=O)OC(C)(C)Cc1ccc(Cl)cc1.Cl (centres undefined) [Alaproclate hydrochloride],102
9,COc1cc2c(c(OC)c1OC)-c1ccc(SC)c(=O)cc1C(NC(C)=O)CC2 (centres undefined) [Thiocolchicine],59.6
10,C=CCN1CC(C)N(C(c2ccc(C(=O)N(CC)CC)cc2)c2cccc(OC)c2)CC1C (centres undefined),102
11,NC(=O)CI [Iodoacetamide],47.9
12,CC12C(=O)OC(=O)C1(C)C1CCC2O1 (centres undefined) [Cantharidin],20.6 ± 2.2
13,C#CC1(O)CCC2C3CCC4=CC(=O)CCC4=C3C=CC21CC (centres undefined) [Gestrinone],99.4
14,O.O=P1(N(CCCl)CCCl)NCCCO1 (centres undefined) [Cyclophosphamide monohydrate],79.6
